TbPYK inhibitor – blocks Trypanosoma brucei pyruvate kinase | Q57TT1 | TbPYK enzyme, Kinase-Glo Plus ATP luminescence, 45 min | Potency, µM (series often up to 76.8 µM), inactives show at the top dose activity, negative = inhibition, usual class: inhibitors | hit rate 0.12% among 410,000 | AID 624173; note: nearly all actives have a fitted effect of over 50% in size
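In this concentration-response screen, enzyme-free wells defined baseline while DMSO plates tracked drift. Each reaction combined TbPYK, substrate, compound and 130 uM ADP for 45 min at room temperature. Kinase-Glo Plus luminescence gave the signal.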
RE007 growth inh – less growth of the S. pombe RE007 Vpr strain; S. pombe RE007 Vpr strain, BacTiter-Glo ATP luminescence, 24 h; AID 651644; Potency, µM (titrated, usually from 92.2 µM), for the others: at the top dose activity change, negative = less growth, hits mostly inhibitors; hit rate 0.21% among 360,000; active = well fitted falling curve with a large enough effect; inconclusive = small, poorly fitted or top-dose-only effect; inactive = no such curve, though single readings can be large or run the other way; note: nearly all actives have a fitted effect of over 50% in size
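Fission yeast strain RE007, carrying one chromosomally integrated HIV-1 vpr copy, was seeded at OD 0.01 in PMG+AL medium with 23 nL pinned compound. After 24 h at 30 °C and 99% humidity, viability was read by BacTiter-Glo luminescence.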
FMDV inh – foot and mouth disease virus antiviral activity; FMDV antiviral cell-based qHTS; Potency, µM (series often up to 57.9 µM), for the others: at the top dose activity change, negative = inhibition, usual class: inhibitors; hit rate 1.2% among 410,000; AID 1159524; calls by dose curve; tested in HEK293T cells; note: read-out not given here; nearly all actives have a fitted effect of over 45% in size
Sm TGR inh – inhibitors of Schistosoma mansoni thioredoxin glutathione reductase | purified TGR, DTNB reduction, TNB absorbance 405 nm | Potency, µM (titrated, usually from 114 µM), without a hit: at the top dose activity change, negative = inhibition, most hits filed as inhibitors | hit rate 3% among 360,000 | AID 485364; note: nearly all actives have a fitted effect of over 60% in size
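First, TGR (20 nM dispensed) and NADPH were mixed with compound. Second, a 15 min room-temperature incubation followed. Third, further NADPH and then DTNB were added to start the reaction. Finally, TNB absorbance was monitored kinetically.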
The depositor's hits bear a star; [ ] = remark or other dose. A selection: hits, their analogues and other compounds. The true share with any hit is near 3.7%. Unless noted, calls come from the whole dose curve; as a rule, active = well fitted curve in the direction sought with a large enough effect; inconclusive = small, poorly fitted or top-dose-only effect, or another doubt; inactive = no such curve, though single readings can be large; an effect the other way counts as inactive or inconclusive. % is set by controls: 0 for no effect and ±100 for the full control effect; potency is the fitted concentration of half-maximal effect.

Screening Nc1cc(N2CCCCC2)nc(N)[n+]1OS(=O)(=O)[O-] returned FMDV inh 12%[97.4 µM].
COc1ccc(Oc2ncc3ncc(=O)n(C)c3n2)cc1 was read as FMDV inh 24%.
Screening Cc1cccc(/C=C(\c2nc3ccccc3[nH]2)S(=O)(=O)c2ccccc2)c1 returned TbPYK inhibitor 0%, RE007 growth inh -2%, FMDV inh 8.9µM* and Sm TGR inh inconclusive.
Oc1c(C(Nc2ccccn2)c2cccnc2)cc(Cl)c2cccnc12 (configuration not stated) was read as TbPYK inhibitor 36%, RE007 growth inh inconclusive, FMDV inh -25% and Sm TGR inh 4.5µM*.
For O=C(Cn1c(=O)ccc2cc(S(=O)(=O)N3CCCC3)ccc21)Nc1ccccc1 the results were TbPYK inhibitor -6%, FMDV inh -5% and Sm TGR inh -1%.
Screening CCOC(=O)c1c(-c2ccc(C)o2)csc1NC(=O)COC(=O)c1cccs1 returned TbPYK inhibitor -36%, RE007 growth inh -3%, FMDV inh inconclusive and Sm TGR inh 14µM*.
Screening O=C1C2C3C=CC(C4CC34)C2C(=O)N1c1ccc2c(c1)OCO2 (configuration not stated) returned TbPYK inhibitor 3%, RE007 growth inh -4%, FMDV inh 19% and Sm TGR inh 45µM*.
For CCCOc1ccc(Oc2nc(NCC(C)C)nc(N3CCOCC3)n2)nn1 the results were TbPYK inhibitor 8%, FMDV inh -1% and Sm TGR inh inconclusive.
For COc1ccc(/C=C/C(=O)NCC2Cc3cccc(-c4nc(C)cnc4C)c3O2)cc1OC (configuration not stated) the results were FMDV inh -14%.
For O=C(CSc1ccc(-c2ccco2)nn1)c1ccccc1 the results were TbPYK inhibitor inconclusive, RE007 growth inh -29%, FMDV inh 35% and Sm TGR inh 8.9µM*.
CCC(Sc1nc2ccccc2c2nc(CCc3c(C)n[nH]c3C)nn12)C(=O)Nc1ccc(F)cc1 (configuration not stated) was read as TbPYK inhibitor -3%, FMDV inh -26% and Sm TGR inh 6%.
For O=Cc1cc([N+](=O)[O-])ccc1N1CCOCC1 the results were TbPYK inhibitor -8%, RE007 growth inh -12%, FMDV inh -14% and Sm TGR inh -17%.
CC1CN(C(=O)CCC(=O)Nc2cc(F)ccc2F)c2ccccc2S1 (configuration not stated) was read as TbPYK inhibitor -1%, FMDV inh -10% and Sm TGR inh 2%.
For CCCCOc1cc(C[C@@H]2CNC(=O)N2)ccc1OC the results were FMDV inh -12%.
CCOc1ccccc1CNC(=O)C1CCN(C(=O)N2CCOc3ccc(Cl)cc32)CC1 was read as TbPYK inhibitor 3%, FMDV inh 0% and Sm TGR inh -8%.
Screening O=C(NCc1ccccc1Cl)c1c2c(nc3ccccc13)C(=O)N(C1CCCCC1)C2 returned TbPYK inhibitor 1%, FMDV inh -10% and Sm TGR inh -3%.
Screening COc1ccc(CNC(=O)CSCc2cnn(-c3ccccc3)c2-n2cccc2)cc1OC returned TbPYK inhibitor -4%, FMDV inh 16µM* and Sm TGR inh -12%.
`CCn1c(O)c(/C=N/N=C2CCCCC2)c2cc(C3=NNC(=O)CC3)ccc21` gave TbPYK inhibitor -9%, RE007 growth inh -10%, FMDV inh -15% and Sm TGR inh 40µM*.
Screening Cc1ccsc1C(=O)NCC(c1cccs1)N1CCOCC1 (configuration not stated) returned TbPYK inhibitor 1%, RE007 growth inh 3% and FMDV inh -23%.
`Cc1ccccc1NC(=O)CCN1C(=O)c2ccccc2Sc2ncccc21` gave TbPYK inhibitor 1%, FMDV inh 3% and Sm TGR inh -35%.
Screening COc1ccc(O)c(CN2CCOc3c(cc(-c4cccc(OC)n4)cc3OC)C2)c1 returned FMDV inh -14%.
Screening O=C1CC(=O)N(Cc2ccco2)C(=O)N1 returned TbPYK inhibitor -14%, RE007 growth inh 19%, FMDV inh 5% and Sm TGR inh inconclusive.
For COc1ccc(CCNC(=S)NC(=O)c2ccc(Br)cc2)cc1OC the results were TbPYK inhibitor -1%, RE007 growth inh -27%, FMDV inh -26% and Sm TGR inh inconclusive.
COc1cc(=O)n2c(c1C(=O)NCc1ccco1)CCN(Cc1ccc(F)cc1Cl)CC2 was read as FMDV inh -3%.
CCOC(=O)c1c(-c2ccccc2)nc2c(C)cccn12 was read as TbPYK inhibitor -4%, RE007 growth inh 14µM*, FMDV inh -11% and Sm TGR inh 5%.
`O=C(CCn1c(=O)oc2ccccc21)n1c(=O)oc2ccccc21` gave TbPYK inhibitor 0%, RE007 growth inh 20%, FMDV inh 23% and Sm TGR inh 16µM*.
Screening S=c1[nH]nc(-c2ccco2)n1/N=C/c1ccc(Cl)cc1 returned TbPYK inhibitor 4µM*, RE007 growth inh 2%, FMDV inh -30% and Sm TGR inh -14%.
Screening CC(/C=C/c1ccccc1)=N\Nc1nc2c(c(=O)[nH]c(=O)n2C)n1CCO returned TbPYK inhibitor 0%, RE007 growth inh 7%, FMDV inh -15% and Sm TGR inh 14µM*.
Cc1ccc(C(c2cc(Cl)c3cccnc3c2O)N2CCN(C)CC2)cc1 (configuration not stated) was read as TbPYK inhibitor 4%, RE007 growth inh -14%, FMDV inh inconclusive and Sm TGR inh 0.71µM*.
For CCCn1c(N/N=C\C=C\c2ccccc2)nc2c1c(=O)[nH]c(=O)n2C the results were TbPYK inhibitor 4%, RE007 growth inh 8%, FMDV inh 12% and Sm TGR inh inconclusive.
Screening Cc1ccc(-c2nc3ccc(Cl)cn3c2Nc2ccc3c(c2)OCCO3)o1 returned TbPYK inhibitor -5%, FMDV inh 12% and Sm TGR inh 28µM*.
For CC(C)c1ccc(CC(=O)N2CCC2(C)C(=O)Nc2cnc3ccccc3c2)cc1 (configuration not stated) the results were TbPYK inhibitor -3%, RE007 growth inh -8% and FMDV inh inconclusive.
COc1ccc(S(=O)(=O)NCC(c2cccs2)S(=O)(=O)c2ccccc2)cc1OC (configuration not stated) was read as TbPYK inhibitor -6%, FMDV inh 48% and Sm TGR inh 1µM*.
For CC1CCN(C(c2ccc(N(C)C)cc2)c2nnnn2Cc2ccccc2)CC1 (configuration not stated) the results were TbPYK inhibitor -10%, RE007 growth inh 3%, FMDV inh 12% and Sm TGR inh inconclusive.
`COc1cccc(NC(=O)c2cnc(SCC(=O)N3CCOCC3)n(C)c2=O)c1` gave TbPYK inhibitor 0%, FMDV inh 22µM* and Sm TGR inh -2%.
For O=[N+]([O-])c1ccc(N2CCOCC2)c2c1no[n+]2[O-] the results were TbPYK inhibitor -15%, RE007 growth inh 45µM* and FMDV inh 10µM*.
